A short description of assay [1]: E. coli DRC41 culture turbidity changes, primary screen, E. coli filamentation inducer project, strain DRC41, OD650, 48 h (AID 1152).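 Note: E. coli MC1000 strain DRC41 lacking acrAB efflux pump and sulA.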 Conditions: E. coli DRC41 (acrAB sulA), higher = more signal, called active from +8 up or from −8 down.
Assay [2] can be described thus: small-molecule binders of probe aLefty1, primary screen, biochemical, small-molecule microarray, 635/667 nm fluorescence (AID 1153).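 Note: score merges spot fluorescence with signal-to-noise ratio from the scanned slide images.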 To be noted: higher = more signal.
The nature of assay [3]: PSAC antagonists in infected red cells, primary screen, cell-based, P. falciparum Indochina, OD700, 1 h (AID 1154). To be noted: P. falciparum Indochina infected RBC osmotic lysis, higher = more signal, called active from +8 up or from −8 down.
A short description of assay [4]: PSAC antagonists in infected red cells, primary screen, cell-based, P. falciparum Indochina, OD700, 2 h (AID 1155).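 Note: lysis reports solute entry through the parasite surface anion channel PSAC; channel blockers reduce lysis of infected cells.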 Conditions: P. falciparum Indochina infected erythrocytes, osmotic lysis OD700; higher = more signal, called active from +8 up or from −8 down.
Assay [5] is described as follows: osmotic lysis modulators in infected erythrocytes, primary screen, PSAC antagonist project, cell-based, P. falciparum Indochina, OD700, 3 h (AID 1156). Conditions: higher = more signal, called active from +8 up or from −8 down.
The nature of assay [6]: PSAC antagonists in infected red cells, primary screen, cell-based, P. falciparum Indochina, OD700, 18 h (AID 1157). Conditions: P. falciparum Indochina infected erythrocytes, osmotic lysis OD700, 18 h; higher = more signal, called active from +8 up or from −8 down.
Assay [7] is described as follows: modulators of S6 phosphorylation in cells, primary screen, cell-based, A549, cytoblot, luminescence, serum-stimulated (AID 1158).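 Note: serum-stimulated A549 lung adenocarcinoma cells; signal is phosphorylated S6 detected by cytoblot immunostaining with HRP secondary.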 To be noted: A549 phospho-S6 cytoblot, 5 h, higher = more signal.
In assay [8] the target is NADPH oxidase 2 (Homo sapiens) (UniProt P04839). The assay is described as follows: NOX2-dependent H2O2 signal modulators, primary screen, NOX inhibitor project, cell-based, HEK293-NOX2, PMA-stimulated, Amplex Red fluorescence (AID 1159). Note: test concentration not given here. Conditions: 45 min, higher = more signal, called active from +8 up or from −8 down.
The target in assay [9] is NADPH oxidase 4 (Homo sapiens) (UniProt Q9NPH5). Briefly: NOX4-dependent H2O2 signal modulators, primary screen, NOX inhibitor project, cell-based, HEK293-NOX4, tetracycline-induced, Amplex Red fluorescence (AID 1160). Conditions: 45 min, higher = more signal, called active from +8 up or from −8 down.
The target of assay [10] is NADPH oxidase 5 (Homo sapiens) (UniProt Q96PH1). Briefly: NOX5-dependent H2O2 signal modulators, primary screen, NOX inhibitor project, cell-based, HEK293-NOX5, Amplex Red fluorescence (AID 1161). To be noted: HEK293-NOX5, ionomycin, 45 min, higher = more signal.
A short description of assay [11]: A549 cell viability effects, profiling panel, calcein-AM fluorescence, 48 h, basal (AID 1162). Note: test concentration not given here. To be noted: higher = more signal.
Assay [12] in a line: adipocyte viability effects, profiling panel, cell-based, 3T3-L1 adipocytes, calcein-AM fluorescence, 48 h, basal (AID 1163). Note: test concentration not given here. Conditions: 3T3-L1 adipocytes viability, higher = more signal.
Assay [13] can be described thus: HepG2 cell viability effects, profiling panel, calcein-AM fluorescence, 48 h, basal (AID 1164). Note: test concentration not given here. Conditions: higher = more signal.
Assay [14] can be described thus: MM1S cell viability effects, profiling panel, calcein-AM fluorescence, 48 h, basal (AID 1165).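 Note: viability of MM1S multiple myeloma cells under basal unstimulated conditions; test concentration not given here.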 Conditions: higher = more signal.
Assay [15] in a line: basal RPMI8226 viability, no added stimulus, profiling panel, cell-based, calcein-AM fluorescence, 48 h, PK04 Diversity Set (AID 1166).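 Note: cells grown under basal conditions without added stimulus; test concentration not given here.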 To be noted: RPMI8226 myeloma viability, higher = more signal.
Assay [16] in a line: basal HepG2 mitochondrial membrane potential changes, profiling panel, cell-based, JC-1 fluorescence, 24 h, 100 nL compound (AID 1167). Note: test concentration not given here. To be noted: higher = more signal.
The nature of assay [17]: basal 3T3-L1 adipocyte mitochondrial potential changes, profiling panel, cell-based, JC-1 fluorescence, 3T3-L1 adipocytes, 24 h, 100 nL compound (AID 1168). Note: test concentration not given here. To be noted: JC-1 mitochondrial fluorescence, higher = more signal, called active from +8 up or from −8 down.
Assay [18] can be described thus: basal RPMI8226 mitochondrial membrane potential changes, profiling panel, cell-based, JC-1 fluorescence, 24 h, 100 nL compound (AID 1169). Note: test concentration not given here. To be noted: RPMI8226 myeloma, JC-1 mitochondrial potential fluorescence, higher = more signal.
A short description of assay [19]: basal MM1S mitochondrial membrane potential changes, profiling panel, cell-based, JC-1 fluorescence, 24 h, 100 nL compound (AID 1170). Note: test concentration not given here. Conditions: higher = more signal.
The nature of assay [20]: A549 lung cancer cell viability effects, profiling panel, resazurin fluorescence, 24 h, PK04 Diversity Set (AID 1171). Note: test concentration not given here. Conditions: higher = more signal, called active from +8 up or from −8 down. A general note: The colour change of resazurin is a common sign of viable cells or microbes.

Activity calls are given as the source filed them.

Sequence of NADPH oxidase 4 (Homo sapiens) (Q9NPH5 whole entry, looked up): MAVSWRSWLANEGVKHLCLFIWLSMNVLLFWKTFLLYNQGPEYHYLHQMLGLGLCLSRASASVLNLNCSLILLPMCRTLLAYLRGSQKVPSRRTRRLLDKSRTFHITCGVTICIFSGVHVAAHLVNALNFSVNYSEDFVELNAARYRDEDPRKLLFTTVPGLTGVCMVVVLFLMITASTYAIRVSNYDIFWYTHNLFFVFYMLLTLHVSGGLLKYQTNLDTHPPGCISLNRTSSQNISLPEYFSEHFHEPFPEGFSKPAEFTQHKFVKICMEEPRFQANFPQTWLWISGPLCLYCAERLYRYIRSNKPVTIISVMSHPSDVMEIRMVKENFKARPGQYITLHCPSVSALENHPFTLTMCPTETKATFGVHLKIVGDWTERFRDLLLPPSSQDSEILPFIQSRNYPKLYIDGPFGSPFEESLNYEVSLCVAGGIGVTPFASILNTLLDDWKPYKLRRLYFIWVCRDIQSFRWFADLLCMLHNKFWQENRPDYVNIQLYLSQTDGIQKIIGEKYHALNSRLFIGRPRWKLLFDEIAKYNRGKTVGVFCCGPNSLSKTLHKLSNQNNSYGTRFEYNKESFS
Sequence of NADPH oxidase 5 (Homo sapiens) (Q96PH1 whole entry, looked up): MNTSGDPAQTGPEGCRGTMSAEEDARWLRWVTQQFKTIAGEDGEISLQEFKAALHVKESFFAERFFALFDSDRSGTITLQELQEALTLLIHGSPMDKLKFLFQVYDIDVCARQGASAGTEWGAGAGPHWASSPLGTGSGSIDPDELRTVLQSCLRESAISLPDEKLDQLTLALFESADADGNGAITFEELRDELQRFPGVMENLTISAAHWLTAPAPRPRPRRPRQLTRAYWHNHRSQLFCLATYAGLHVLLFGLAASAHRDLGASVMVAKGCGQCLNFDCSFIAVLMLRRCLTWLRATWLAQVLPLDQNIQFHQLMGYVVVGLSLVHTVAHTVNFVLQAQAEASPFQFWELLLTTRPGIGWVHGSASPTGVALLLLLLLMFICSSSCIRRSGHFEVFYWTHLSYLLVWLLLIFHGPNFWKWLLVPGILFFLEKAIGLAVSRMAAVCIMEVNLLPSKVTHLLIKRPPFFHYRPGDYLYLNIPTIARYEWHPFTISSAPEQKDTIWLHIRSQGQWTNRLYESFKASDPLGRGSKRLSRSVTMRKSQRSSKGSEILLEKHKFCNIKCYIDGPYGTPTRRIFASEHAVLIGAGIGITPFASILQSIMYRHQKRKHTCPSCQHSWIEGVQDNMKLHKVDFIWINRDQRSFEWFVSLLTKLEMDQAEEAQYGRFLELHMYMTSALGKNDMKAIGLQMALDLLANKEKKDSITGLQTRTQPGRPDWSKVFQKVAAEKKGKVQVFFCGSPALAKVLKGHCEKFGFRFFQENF
Sequence of NADPH oxidase 2 (Homo sapiens) (P04839 whole entry, looked up): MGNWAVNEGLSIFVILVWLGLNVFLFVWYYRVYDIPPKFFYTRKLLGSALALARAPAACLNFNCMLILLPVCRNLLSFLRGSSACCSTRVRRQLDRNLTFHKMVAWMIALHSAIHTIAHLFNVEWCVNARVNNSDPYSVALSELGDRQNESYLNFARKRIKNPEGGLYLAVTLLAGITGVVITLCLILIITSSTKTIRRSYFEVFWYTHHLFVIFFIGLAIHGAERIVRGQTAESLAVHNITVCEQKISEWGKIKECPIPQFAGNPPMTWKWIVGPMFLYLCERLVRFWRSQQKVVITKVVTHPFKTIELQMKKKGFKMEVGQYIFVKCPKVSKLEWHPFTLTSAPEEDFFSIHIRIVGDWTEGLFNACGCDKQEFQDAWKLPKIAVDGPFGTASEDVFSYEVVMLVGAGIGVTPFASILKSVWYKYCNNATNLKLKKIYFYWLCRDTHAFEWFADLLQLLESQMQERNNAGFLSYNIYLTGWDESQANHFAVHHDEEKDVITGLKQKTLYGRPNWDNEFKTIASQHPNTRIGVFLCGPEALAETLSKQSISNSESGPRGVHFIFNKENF

`C=CCC(OC(C)=O)[C@@H]1[C@@H](N(Cc2cccc3ccccc23)C(=O)c2ccc(C)cc2)c2cc(OCCCO)ccc2N1C(=O)c1ccc2ccccc2c1` (stereo not given in full): the z-score was 2.04 (inactive) in [1]; 0.306 (inactive) in assay [3]; -0.171 (inactive) in assay [4]; -1.1 (inactive) in assay [5]; -0.888 (inactive) in [6]; 1.86 in assay [7]. Moreover, the z-score was -1.14 (inactive) in [8]; 0.935 (inactive) in [9]; 2.64 in assay [10]; 0.93 in assay [11]; 1.08 in assay [12]; 2.15 in assay [13]. Further, the z-score in assay [14] was 0.577; in assay [15], 0.12; in [16], 2.37; in [17], 0.658 (inactive); in assay [18], 0.102; in [19] it was -0.796. For the same molecule, the z-score in [20] is 0.912 (inactive). In assay [2], the composite z-score stood at 0.25.

With `C[C@@]1([C@@H](NC(=O)c2cccs2)c2ccc(-c3ccccc3)cc2)C[C@H]1C1CCCCC1`, the z-score was -1.79 (inactive) in assay [1]; 1.41 (inactive) in assay [3]; -0.427 (inactive) in [4]; 1.13 (inactive) in assay [5]; -1.34 (inactive) in assay [6]; 2.17 in assay [7]. In addition, the z-score is -4.07 (inactive) in [8]; -4.4 (inactive) in [9]; -1.59 in assay [10]; -1.23 in assay [11]; 0.437 in assay [12]; -0.644 in [13]. The z-score in assay [14] is -2.17; in [15], -4.43; in assay [16], -0.734; in [17] it was 0.395 (inactive); in assay [18], -0.843; in assay [19], -1.09. The z-score in [20] was 2.26 (inactive). The composite z-score in [2] was determined as 0.371.

Regarding `COc1cc(C(O)C2C=CC3C(=O)N(C)C(=O)C3N2NC(=O)OC(C)(C)C)cc(OC)c1OC` (stereo not given), the z-score in [1] is -1.47 (inactive); in assay [3], -0.249 (inactive); in assay [4] it was 1 (inactive); in [5] it was -0.226 (inactive); in assay [6] it was 1.12 (inactive); in assay [7] it was -1.27. For the same molecule, the z-score is -0.231 (inactive) in [8]; -0.726 (inactive) in [9]; -1.48 in [10]; -1.58 in assay [11]; -0.785 in assay [12]; -0.884 in assay [13]. The z-score was -2.19 in assay [14]; -0.907 in assay [15]; -1.66 in [16]; -0.321 (inactive) in [17]; -0.872 in assay [18]; 0.415 in assay [19]. Besides, the z-score in [20] was -0.679 (inactive). For the same molecule, the composite z-score in assay [2] was 0.733.

Turning to `CC(C)CNC(=O)[C@@]1(C)c2ccccc2C(=O)N(Cc2ccccc2)[C@H]1c1ccc(CO)cc1`, the z-score in assay [1] is -0.743 (inactive); in assay [3], 3.11 (inactive); in [4] it was 0.122 (inactive); in assay [5], 0.709 (inactive); in [6], 0.0589 (inactive); in assay [7], 0.11. Further, the z-score is -0.912 (inactive) in assay [8]; 0.0265 (inactive) in [9]; -1.13 in assay [10]; -0.151 in assay [11]; -0.751 in assay [12]; -0.323 in assay [13]. Besides, the z-score in assay [14] is -0.408; in assay [15], 0.0402; in assay [16] it was 0.164; in [17], -0.491 (inactive); in [18], 0.0136; in assay [19], -0.216. For the same molecule, the z-score in [20] is 0.407 (inactive). Besides, in assay [2], the composite z-score is -0.16.

As for `[N-]=[N+]=NCc1ccccc1[C@H]1OC(c2ccc(OCCCO)cc2)=N[C@@]1(Cc1ccccc1N=[N+]=[N-])C(=O)NCCN1CCOCC1`, the z-score in assay [1] was 0.0417 (inactive); in [3] it was 24.7 (active); in [4] it was 16.2 (active); in assay [5], 1.7 (inactive); in [6], 1.85 (inactive); in assay [7] it was -0.0338. Moreover, the z-score in assay [8] was -0.753 (inactive); in [9], -0.358 (inactive); in assay [10], 1.41; in assay [11] it was -0.71; in [12], -0.675; in assay [13] it was 0.0583. Moreover, the z-score in assay [14] is -1.71; in assay [15], -1.52; in assay [16] it was -0.247; in [17], -0.738 (inactive); in assay [18], -0.841; in assay [19] it was -0.549. The z-score in assay [20] is 0.0825 (inactive). The molecule further returned a composite z-score in assay [2] of 0.194.

For the molecule `COC(=O)c1c(CC[C@@H](CO)NC(=O)N[C@@H](C)Cn2cc(C3(O)CCCC3)nn2)oc(C(C)=O)c1C(=O)OC`, the z-score in [1] was -0.274 (inactive); in [3], 1.88 (inactive); in assay [4], -0.8 (inactive); in assay [5] it was 0.816 (inactive); in [6] it was -1.45 (inactive); in [7], 2.2. Also, the z-score in [8] was -2.54 (inactive); in [9], -1.84 (inactive); in assay [10], -2.35; in [11], 0.329; in [12], 1.45; in assay [13], -0.299. The z-score in [14] is -2.1; in [15], -0.371; in assay [16], -0.428; in [17], 1.04 (inactive); in assay [18] it was -0.357; in [19] it was 0.932. Further, the z-score in [20] is -0.514 (inactive). For the same molecule, in [2], the composite z-score was 0.0561.

In the case of `C=C(COC)C(=O)CC[C@H](OC(=O)c1ccccc1-c1ccccc1C(=O)O)c1ccc(OCCO)cc1`, the z-score in assay [1] is 0.146 (inactive); in [3], 10.5 (active); in assay [4], 1.72 (inactive); in assay [5], 2 (inactive); in [6], 0.626 (inactive); in [7], -0.0494. The z-score in assay [8] is 0.00741 (inactive); in assay [9], -0.221 (inactive); in [10], -1.8; in assay [11], -0.127; in assay [12] it was 1.06; in assay [13] it was -0.626. Also, the z-score in [14] was -1.85; in [15], -0.385; in [16], -0.271; in [17], -0.328 (inactive); in assay [18], -0.463; in assay [19], 0.463. Further, in [20], the z-score was -0.276 (inactive). In assay [2], this molecule yielded a composite z-score of 0.134.

In the case of `O=C1O[C@H](c2ccccc2)[C@H](c2ccccc2)N2[C@H]1[C@@H](C(=O)N1CCN(c3ncccn3)CC1)[C@]1(C(=O)Nc3ccc(C#CCCO)cc31)[C@H]2c1ccc(OCCO)cc1`, the z-score in assay [1] is -0.0115 (inactive); in assay [3], 4.32 (inactive); in [4] it was 1.18 (inactive); in [5], 0.588 (inactive); in [6], 0.585 (inactive); in assay [7] it was 0.034. Further, the z-score in assay [8] is 1.11 (inactive); in assay [9] it was 0.57 (inactive); in [10], 0.951; in [11] it was -0.696; in [12], 0.404; in [13] it was -0.53. The z-score in [14] was -1.04; in assay [15] it was -0.284; in assay [16] it was -0.838; in [17], 0.717 (inactive); in assay [18], -0.883; in assay [19], -0.386. In addition, the z-score in assay [20] was 0.978 (inactive). This molecule also registered a composite z-score in [2] of 0.473.

The values are drawn from PubChem BioAssay.
